Experimental data reported in PubChem BioAssay AID1321 (The Scripps Research Institute Molecular Screening Center, 2008).
The campaign covered roughly 220,000 compounds. About 2,600 (1.2%) were called active.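 The calls were made as follows: active = activation above the mean of all tested compounds plus 3 SD, set per screening run (cut at about 8.8% in these data); inactive = the rest.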 The sample as a whole holds a higher share of actives than the screen did.

Each molecule was assayed against Wee1-like protein kinase (Homo sapiens) (UniProt P30291) (assay: compounds stabilizing Wee1-luciferase fusion – cell-based, HeLa, Wee1K328M-luciferase, luminescence, primary screen (AID 1321;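 also: cells exposed to compound for 20 h before luminescence read; 0% = DMSO alone and 100% = MG132 at 30 µM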)). Conditions: HeLa Luc-Wee1K328M stability, at 5 µM, active compounds read high, 100% = proteasome inhibitor MG132 effect.
For COc1ccc(NC(=S)NCCNC(C)=O)cc1, the reporter increase was 0.16% (inactive). For CCOC(=O)c1sc(/N=C/C2=C(O)CC(C)(C)CC2=O)c(C(=O)OCC)c1C, the reporter increase was 0.6% (inactive). With O=C(NC(=O)c1ccccc1N1CCCCC1)Nc1ccc(Br)cc1 the reporter increase was -1.56% (inactive). In the case of COc1ccc(N=Nc2ccc(O)c(P(=O)(c3ccccc3)c3ccccc3)c2)cc1, the reporter increase is reported as 2.24% (inactive). CC(=O)Nc1ccc(OCC(=O)NCc2ccc(C)cc2)cc1 was tested, and the reporter increase was -0.21% (inactive). CCn1c(SCC(=O)c2ccc3ccccc3c2)nnc1-c1cccs1 was tested, and the reporter increase was 4.66% (inactive). With O=C(O)c1ccc(/C=N/Nc2nc(N3CCCCC3)nc(N3CCCCC3)n2)cc1 the reporter increase was -2.82% (inactive). CC(C)CNC(=O)CC(NCC(C)C)C(=O)O (stereo not drawn) was tested, and the reporter increase was -0.85% (inactive). With O=C(N/N=C/c1ccco1)c1ccc(NC(=O)C2CC2)cc1 the reporter increase was 1.48% (inactive). Cc1cc(C)cc(NS(=O)(=O)c2ccc(F)cc2)c1 was tested, and the reporter increase was -2.79% (inactive). In the case of CC(C)=C1SC(N2CCN(c3ccc(C)c(Cl)c3)CC2)=NC1=O, the reporter increase is reported as -2.39% (inactive). In the case of COc1ccccc1Nc1nc(N)nc(CSC(=S)N2CCOCC2)n1, the reporter increase is reported as -0.95% (inactive). For CCOC(=O)C/C(C)=N\Nc1ccc([N+](=O)[O-])cc1[N+](=O)[O-], the reporter increase was -1.73% (inactive). O=C(CSc1nc2[nH]ncc2c(=O)n1-c1ccccc1)N1CCCc2ccccc21 was tested, and the reporter increase was -1.42% (inactive). For COc1ccc(CCNS(=O)(=O)c2cccc3cccnc23)cc1OC, the reporter increase was -3.35% (inactive). In the case of CC(C)N(C(=O)c1ccc(-c2ccccc2F)cc1)C(C)C, the reporter increase is reported as 1.6% (inactive). In the case of Cc1ccc2nc(C)c3c(c2c1)N(c1ccccc1)CC3, the reporter increase is reported as 2.22% (inactive). In the case of CCOP(=O)(OCC)C(Nc1cccc(C)c1)c1ccc(F)cc1 (stereo not drawn), the reporter increase is reported as 10.8% (active). For Cn1c(SCC(=O)N/N=C/c2ccc(O)c(O)c2)nc2ccccc21, the reporter increase was 3.18% (inactive). COc1ccc(CCNS(=O)(=O)c2ccc(C(=O)NCc3ccco3)cc2)cc1OC was tested, and the reporter increase was -0.79% (inactive). For Cn1c(SCC(=O)c2ccc(F)cc2)nnc1-c1ccccn1, the reporter increase was -0.76% (inactive). For CN(C)S(=O)(=O)c1cc(NC(=O)CN2C(=O)NC3(CCCc4ccccc43)C2=O)ccc1Cl (stereo not drawn), the reporter increase was -2.38% (inactive). In the case of O=C1CC2(CC(c3ccc(Cl)cc3)=NO2)C(=O)N1c1ccccc1 (stereo not drawn), the reporter increase is reported as 0.07% (inactive). For c1cnc(Nc2nc(-c3ccc4ccccc4c3)cs2)nc1, the reporter increase was -0.11% (inactive). For CC1(C)CC(CNCCC(c2ccc(F)cc2)c2ccco2)CCO1 (stereo not drawn), the reporter increase was -2.08% (inactive). With CCC1(C)Cc2c(sc3nc(SC)[nH]c(=O)c23)CO1 (stereo not drawn) the reporter increase was -2.99% (inactive). With CC(=O)NC(=S)Nc1ccc(NC(=S)NC(=O)c2ccc([N+](=O)[O-])cc2)cc1 the reporter increase was 1.61% (inactive). For COc1cccc(-c2nnc(SCCOc3ccc4c(C)cc(=O)oc4c3)o2)c1, the reporter increase was 9.51% (active). With COc1ccc(NC(=O)C2CCC(CNc3c(N4CCCCC4)c(=O)c3=O)CC2)c(OC)c1 (stereo not drawn) the reporter increase was 1.06% (inactive). In the case of O=C(Nc1cccc2ncccc12)C(Cl)(Cl)Cl, the reporter increase is reported as 9.1% (active). In the case of CN(C)S(=O)(=O)c1cccc(NC(=S)N/N=C/C(=O)c2ccccc2)c1, the reporter increase is reported as -1.91% (inactive). With Cc1ccc(NC(=S)Nc2ncccc2C)c(C)c1 the reporter increase was 11.8% (active). For CNC(=O)c1csc(Cc2c(Cl)sc3ccc(Cl)cc23)n1, the reporter increase was 0.14% (inactive). For COC(=O)c1c(C)oc(C)c1S(=O)(=O)Nc1ccc(C(C)C)cc1, the reporter increase was -0.82% (inactive). In the case of Cc1ccc(N2C(=O)CC(N3CCSCC3)C2=O)c(C)c1 (stereo not drawn), the reporter increase is reported as -2.9% (inactive). With OCCNc1nc2ccccc2n1-c1ncnc2sc3c(c12)CCC3 the reporter increase was 13.6% (active). With CCOC(=O)C1CCN(c2c(Nc3cc(C)cc(C)c3)c(=O)c2=O)CC1 the reporter increase was -2.25% (inactive). For COc1ccc(-c2noc(CN(C)S(=O)(=O)c3ccc(C)cc3)n2)cc1, the reporter increase was -2.95% (inactive). O=S(=O)(NCc1cccnc1)c1ccc(Br)s1 was tested, and the reporter increase was 3.49% (inactive). O=C(O)c1ccc(/C=N/NC(=O)c2ccc(Br)cc2)cc1 was tested, and the reporter increase was 0.91% (inactive). For Cc1cccc(N2CCN(Cc3nc(C4CC4)no3)CC2)n1, the reporter increase was -3.23% (inactive). N/C(=N\S(=O)(=O)c1cc(C(F)(F)F)cc(C(F)(F)F)c1)c1cccs1 was tested, and the reporter increase was -2.49% (inactive). With Cn1ccc(NC(=O)Nc2ccc(Cl)cc2)n1 the reporter increase was 2.1% (inactive). In the case of O=C(c1ccco1)N(Cc1nc2ccccc2c(=O)[nH]1)C1CCCC1, the reporter increase is reported as -0.38% (inactive). Cc1ccc(N=C2NC(=O)c3cccc([N+](=O)[O-])c32)cc1 was tested, and the reporter increase was 8.82% (active). O=C(CSc1nnc(-c2cccs2)n1-c1ccccc1)N1CCN(C(=O)c2ccco2)CC1 was tested, and the reporter increase was -2.17% (inactive). With O=C(COc1ccccc1Cl)Nc1ccc(C(=O)c2ccc(C(=O)O)cc2)cc1 the reporter increase was -1.08% (inactive). For O=C(NC(=S)Nc1cccc2c(O)cccc12)c1cccc(Br)c1, the reporter increase was -1.09% (inactive). For CC1CCN(Cc2nc(-c3ccc(Cl)cc3)no2)CC1, the reporter increase was 8.97% (active). With CCNc1nc(Oc2ccc(C(=O)OC)cc2)nc(N2CCOCC2)n1 the reporter increase was 1.78% (inactive). With COc1ccc(CCN2C(=O)N(c3ccc(OC)cc3)C(=O)C2CC(=O)Nc2ccc(OC)cc2)cc1 (stereo not drawn) the reporter increase was -1.78% (inactive). In the case of O=C(N/N=C/c1ccco1)c1ccc(C(=O)N/N=C/c2ccco2)o1, the reporter increase is reported as -0.09% (inactive). For CC(C)(C)NC(=O)CN(C(=O)c1csnn1)c1ccccc1-c1ccccc1, the reporter increase was 10.2% (active). In the case of COc1ccccc1N1CCN(c2ccc([N+](=O)[O-])nc2)CC1, the reporter increase is reported as 12.9% (active). For O=C(COc1ccc([N+](=O)[O-])cc1Cl)Nn1cnnc1, the reporter increase was -0.06% (inactive). CC(C)OC(=O)c1sc2nc3c(cc2c1N)C(=O)CCC3 was tested, and the reporter increase was 11.6% (active). COc1ccc(CCN2C(=O)CC(N3CCC(C(N)=O)CC3)C2=O)cc1OC (stereo not drawn) was tested, and the reporter increase was -3% (inactive). Cc1ccc2c(C)c(C(=O)N3CCC(N4CCC(C(=O)NC5CC5)CC4)CC3)oc2c1 was tested, and the reporter increase was 7.23% (inactive). With Cc1[nH]c2ccccc2c1SCC(=O)Nc1nccs1 the reporter increase was -4.02% (inactive). O=C(CNCCC1=CCCCC1)Nc1ccccc1N1CCCCCC1 was tested, and the reporter increase was -2.9% (inactive). For O=C(CNC(=O)c1cc2c(s1)CCC2)Nc1ccccc1Br, the reporter increase was 5.95% (inactive). For CC(=O)Nc1ccc(NC(=S)NC(=O)/C=C/c2ccccc2)cc1, the reporter increase was -3.02% (inactive). With Cc1cc(C)c2c(n1)nn1c(N3CCN(c4cccc(Cl)c4)CC3)cc(C)nc21 the reporter increase was 14.1% (active). With NS(=O)(=O)c1ccc(NC(=O)COC(=O)c2cc3ccccc3oc2=O)cc1 the reporter increase was -2.85% (inactive). In the case of Nc1ccc(C(=O)NCc2ccccc2)cc1, the reporter increase is reported as 2.22% (inactive). With CCc1ccc(S(=O)(=O)Nc2ccc(C)c(NS(C)(=O)=O)c2)cc1 the reporter increase was -2.18% (inactive). O=C(CCS(=O)(=O)c1ccccc1Cl)Nc1ccc(S(=O)(=O)Nc2ncccn2)cc1 was tested, and the reporter increase was -2.3% (inactive). For O=C(NC(=O)c1cc(OCC(F)(F)F)ccc1OCC(F)(F)F)Nc1ccccc1, the reporter increase was -0.42% (inactive). With C=CCn1c(=S)sc2c(=O)[nH]c(C)nc21 the reporter increase was 9.98% (active). Cc1ccc(-c2nc3ccccc3[nH]c2=O)cc1 was tested, and the reporter increase was 9.13% (active). In the case of Cc1ccc(CC2CC(=O)N(c3nc(C)cc(C)n3)C2=O)cc1 (stereo not drawn), the reporter increase is reported as -2.45% (inactive). In the case of CN(CC(=O)Nc1ccc(F)cc1)CC(=O)Nc1ccc(Cl)c(S(=O)(=O)N2CCOCC2)c1, the reporter increase is reported as -2.59% (inactive). With O=C1NC(=Nc2ccc(Cl)cc2)SC1Cc1cccc(Cl)c1Cl (stereo not drawn) the reporter increase was -1.02% (inactive). For COC(=O)CC1=NN(c2ccccc2)C(=O)C1, the reporter increase was -1.29% (inactive). For OCCC1CN(Cc2cnc(-c3ccccc3)s2)CCN1CCc1ccccc1 (stereo not drawn), the reporter increase was 9.46% (active). In the case of COc1ccc(CC(=O)n2nc(-c3cccnc3)nc2N)cc1, the reporter increase is reported as 9.39% (active). For COc1ccc(CCN2C(=O)C3CC=C(C)CC3C2=O)cc1OC (stereo not drawn), the reporter increase was 5.14% (inactive). With O=C(O)c1cc(Cl)c(Cl)cc1C(=O)Nc1cccc2ncccc12 the reporter increase was -2.37% (inactive). For O=C(CSc1nnc(-c2cccs2)n1Cc1ccccc1)N1CCc2ccccc2C1, the reporter increase was 9.02% (active). In the case of COc1ccc(NC(=S)NC2CCS(=O)(=O)C2)cc1 (stereo not drawn), the reporter increase is reported as 4.7% (inactive). Cc1nnc(SCC(=O)N2CCc3ccccc3C2)s1 was tested, and the reporter increase was -1.25% (inactive). In the case of O=C(O)[C@@H]1CCCN1c1ncnc2sc3c(c12)CCC3, the reporter increase is reported as 3.81% (inactive). With CCOC(=O)c1c(/N=C/C2C(=O)CC(C)(C)CC2=O)sc(C)c1C the reporter increase was 12.6% (active). With O=S(=O)(NCc1ccccn1)c1ccc(F)cc1 the reporter increase was -3.61% (inactive). For O=C(O)Cc1sc(-c2ccc(C(=O)O)cc2)nc1-c1ccccc1, the reporter increase was 2% (inactive). In the case of CN1CCN(CC(=O)Nc2sc3c(c2C#N)CCC(C(C)(C)C)C3)CC1 (stereo not drawn), the reporter increase is reported as 16.5% (active). With c1c2c(cc3sc(N4CCCCC4)nc13)OCCO2 the reporter increase was -3.23% (inactive). O=C(Nc1ccc2nc3n(c(=O)c2c1)CCCCC3)c1ccccc1Cl was tested, and the reporter increase was 0.41% (inactive). In the case of CCN(CCCNC(=O)CCn1c(=O)[nH]c2ccsc2c1=O)c1ccccc1, the reporter increase is reported as 4.65% (inactive). With NS(=O)(=O)c1ccc(NC(=O)COC(=O)c2ccc(Cl)nc2)cc1 the reporter increase was -1.21% (inactive). For CSc1nnnn1-c1c(C)cc(C)cc1C, the reporter increase was -0.91% (inactive). In the case of CN(C)C(=O)c1nc2ccc(Cl)cn2c1CNCc1cccc(OC(F)(F)F)c1, the reporter increase is reported as 0.21% (inactive). For CC(Sc1nnnn1C1CCCCC1)C(=O)O (stereo not drawn), the reporter increase was -1.64% (inactive). In the case of COc1ccc(CN2C(=O)C(C)S/C2=N/N=C/c2ccco2)cc1 (stereo not drawn), the reporter increase is reported as 5.4% (inactive). In the case of Cc1cccc(C2C3=C(CCCC3=O)N=C3c4ccccc4C(=O)C32)c1 (stereo not drawn), the reporter increase is reported as 2.45% (inactive). For c1ccc(-n2ncc3c(N4CCCC4)ncnc32)cc1, the reporter increase was 5.02% (inactive). Cc1ccc(/C=N/NC(=S)Nc2cccc(S(=O)(=O)N(C)C)c2)o1 was tested, and the reporter increase was 9.21% (active). For NC1=NC(=O)C(Cc2cccc(Cl)c2Cl)S1 (stereo not drawn), the reporter increase was 9.04% (active).
